Screening data: PubChem BioAssay, The Scripps Research Institute Molecular Screening Center
In the library only some 4.1% were active in any assay of this set; here they are far more common.
PRMT1 inh – PRMT1 methyltransferase inhibitors, primary screen, biochemical, fluorescence polarization. Protein arginine N-methyltransferase 1 (Homo sapiens), Q99873. recombinant PRMT1, activity-based probe fluorescence polarization. inhibition, % at 2.79 µM. 370,000 tested, 1.3% active;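 active means inhibition above about 21% made by adding two undisclosed values, limit read from the data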
UHRF1 MBD2 ctr – UHRF1 methylated DNA binding inhibitors, primary screen, counter-screen for MBD2 inhibitor project, biochemical, TR-FRET, human UHRF1, single concentration; inhibition, % at 4.4 µM; 370,000 tested, 0.75% active; UHRF1 binding to methylated oligo; E3 ubiquitin-protein ligase UHRF1 (Homo sapiens), Q96T88; in the data active means inhibition above about 21%;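 further: UHRF1 SRA domain binding a hemimethylated CpG hairpin DNA probe; 0% = median of test compound wells and 100% = reference inhibitor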
LEDGF integ inh – blockers of LEDGF/p75-dependent integrase strand transfer – biochemical, TR-FRET, high throughput, primary screen | TR-FRET IN-LEDGF/p75 DNA integration, Eu/Cy5 | inhibition, % at 3.7 µM | 370,000 tested, 0.64% active;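 active means inhibition above the screen-wide mean plus 3 SD, cut at about 13% in these data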;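 further: signal is the Cy5 over europium emission ratio at 671 and 618 nm; 0% = plate median of compound wells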
rCAG RNA binder – binders of r(CAG) RNA repeats, primary screen, biochemical, fluorescence | r(CAG) RNA repeat, TO-PRO-1 dye displacement fluorescence | inhibition, % at 3 µM | 370,000 tested, 1.3% active;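 active means inhibition above the plate cutoff, the mean of all test compounds on that plate plus 3 SD, cut at about 35% in these data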;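 further: 0% = DMSO alone and 100% = 100 µM mitoxantrone as full dye displacement; higher means more dye released from RNA so lower well fluorescence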
ABHD5-PLIN5 inh – ABHD5-PLIN5 interaction inhibitors, primary screen, cell lysate, split luciferase complementation, luminescence. Perilipin-5 (Homo sapiens) + 1-acylglycerol-3-phosphate O-acyltransferase ABHD5 (Homo …. Split G. princeps luciferase complementation, 4 h. inhibition, % at 4 µM. 360,000 tested, 0.78% active;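 active means inhibition above the mean inhibition across every tested compound plus 3 SD, cut at about 22% in these data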;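 further: 0% = DMSO only wells and the 100% control is not disclosed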
MBD2 DNA inh – inhibitors of MBD2 binding to methylated DNA, primary screen, biochemical, TR-FRET, DNA-binding domain, human; Methyl-CpG-binding domain protein 2 (Homo sapiens), Q9UBB5; MBD2 binding to methylated oligonucleotide; inhibition, % at 4.4 µM; 370,000 tested, 0.31% active; AID 686964, 2013; in the data active means inhibition above about 13%
Target sequence (Q9UBB5 whole entry, looked up, the tested form may be a part): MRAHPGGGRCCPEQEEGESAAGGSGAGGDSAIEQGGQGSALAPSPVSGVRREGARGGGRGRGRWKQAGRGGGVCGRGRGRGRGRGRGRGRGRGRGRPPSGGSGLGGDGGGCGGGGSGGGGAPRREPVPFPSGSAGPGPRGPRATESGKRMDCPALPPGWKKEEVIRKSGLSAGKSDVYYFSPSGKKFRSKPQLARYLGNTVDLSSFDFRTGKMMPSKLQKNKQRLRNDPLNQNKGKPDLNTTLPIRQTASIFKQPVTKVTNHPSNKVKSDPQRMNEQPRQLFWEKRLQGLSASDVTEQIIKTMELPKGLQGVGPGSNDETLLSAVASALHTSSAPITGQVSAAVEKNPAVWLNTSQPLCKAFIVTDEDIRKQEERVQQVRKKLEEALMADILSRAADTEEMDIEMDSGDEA
UHRF1 ctr MBD2 – UHRF1 methylated DNA binding inhibitors, counter-screen for MBD2 inhibitor project, biochemical, TR-FRET, human UHRF1. AID 720530, 2013. 1,000 tested, 25% active. shares compounds with MBD2 DNA inh. inhibition, % at 4.4 µM. UHRF1 binding to methylated oligonucleotide; in the data active means inhibition above about 21%;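 further: UHRF1 SRA domain binding a labeled hemimethylated CpG hairpin DNA; 0% = vehicle only and 100% = reference inhibitor with vehicle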
MBD2 confirm – inhibitors of MBD2 binding to methylated DNA, confirmation, biochemical, TR-FRET, DNA-binding domain, human | shares compounds with MBD2 DNA inh | TR-FRET MBD2-DBD binding to methylated oligonucleotide | inhibition, % at 4.4 µM | 1,000 tested, 26% active | AID 720531, 2013
IN multimer act – HIV-1 IN multimer formation enhancers, counter-screen for LEDGF/p75 integration inhibitor project, biochemical, TR-FRET; TR-FRET HIV-1 integrase multimerization; 2,000 tested, 17% active; AID 1053131, 2014; activation, % at 7.7 µM; shares compounds with LEDGF integ inh; in the data active means activation above about 8.9%
TRFRET interf – TR-FRET optical interference artefacts, confirmation, artefact control for LEDGF/p75-dependent integration inhibitor project, biochemical, HIV-1 IN multimerization; shares compounds with LEDGF integ inh; TR-FRET optical interference counterscreen; inhibition, % at 7.7 µM; 2,000 tested, under 10 active; AID 1053135, 2014;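 active means inhibition above the mean over all tested compounds plus 3 SD, which no compound reached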;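 further: 0% = integrase with antibodies and DMSO and 100% = antibodies without integrase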
LEDGF integ conf – inhibitors of HIV-1 IN-LEDGF/p75 DNA integration, confirmation, biochemical, TR-FRET; shares compounds with LEDGF integ inh; TR-FRET LEDGF/p75-dependent HIV-1 integration; inhibition, % at 3.7 µM; 2,000 tested, 36% active
* marks the source's active call; other numbers are inactive results; . = no result given; ! = a repeat was not active. Unless noted, no stated cut-off is given here; in the data, active means inhibition above about 14%; inactive means the rest.

SMILES	PRMT1 inh	UHRF1 MBD2 ctr	LEDGF integ inh	rCAG RNA binder	ABHD5-PLIN5 inh	MBD2 DNA inh	UHRF1 ctr MBD2	MBD2 confirm	IN multimer act	TRFRET interf	LEDGF integ conf
Nn1c(SCC(=O)Nc2cc(C(F)(F)F)ccc2Cl)nnc1-c1n[nH]c2c1CCC2	-2.8	-1.5	0.0	0.5	.	-1.4	.	.	.	.	.
Cc1ccc(/C=C2\SC(=S)N(Cc3ccccc3)C2=O)o1	2.2	-0.3	0.2	29.0	-4.6	-3.5	.	.	.	.	.
Cc1ccc(CN(C)C(=O)c2cccc(S(=O)(=O)N3CCc4ccccc43)c2)cc1	-1.2	0.2	-3.0	2.5	13.3	14.7*	6.0	1.3	.	.	.
CCSc1nc(C)nc2sc(C)c(C)c12	-3.5	-1.2	-1.1	1.3	-0.6	29.0*	7.6	2.0	.	.	.
O=C(Nc1cc2c(oc1=O)CCCC2=O)c1ccc(Cl)cc1	2.5	41.1*	17.1*	12.1	4.3	15.7*	29.5*	15.6*	7.2	-25.8	22.5*
CCCCCCCCN1C(=O)[C@@H](CC(=O)NCC2CCCCC2)C[C@@]2(C(=O)OC)C1=C[C@H](C(C)(C)C)O[C@@H]2C	-1.2	1.6	1.6	1.2	.	-2.9	.	.	.	.	.
COCCNC(=O)C1(C)CCCN(C(=O)c2ccc(C(=O)OC)cc2)C1 (centres undefined)	-1.4	20.4	15.1*	-0.9	-6.0	16.2*	-2.0	2.9	-1.3	4.2	2.4
N#Cc1ccc(OCc2c(-c3ccccc3)nnn2CC(=O)O)cc1	3.5	-2.4	-2.0	2.9	-5.8	-0.8	.	.	.	.	.
C[C@H]1[C@H](NC(=O)c2cccc(C(F)(F)F)c2)CC[C@@]23CCCN2C(=O)CCC[C@@H]13	-4.3	-1.1	-0.2	.	.	-3.8	.	.	.	.	.
Nc1ccc2nc(-c3cccc(-c4nc5ccc(N)cc5[nH]4)c3)[nH]c2c1	4.0	25.6*	16.2*	22.1	-3.3	13.6*	3.5	4.0	59.9*	-213.4	-11.5
CCC(=O)Nc1nnc(S(=O)(=O)N2CCCC2)s1	2.4	-0.8	14.1*	1.6	4.4	-2.0	.	.	-2.3	11.8	-4.0
CN1OC[C@@H]2CN(C(=O)c3ccc([N+](=O)[O-])cc3)[C@H](c3ccccc3Br)C[C@@H]21	1.1	4.9	4.6	4.6	.	1.2	.	.	.	.	.
N#C/C(=C\c1cc(O)c(O)c(O)c1)C(N)=O	58.6*	46.9*	67.9*	1.2	-4.5	31.7*	3.3	-10.8	30.6*	-154.4	30.5*
Cc1cccc(C)c1NC(=O)C(c1ccncc1)n1c(=O)c(-c2ccccc2)nc2ccccc21 (centres undefined)	-2.1	-3.6	6.1	6.6	-4.9	0.7	.	.	.	.	.
COC(=O)[C@]12C[C@H](CC(=O)N3CCN(C(=O)C4CC4)CC3)C(=O)N(Cc3ccc(Cl)cc3Cl)C1=C[C@H](C1CCCC1)O[C@@H]2C	-0.1	1.1	-7.0	8.9	.	3.1	.	.	.	.	.
Cc1ccc2c(nc3s/c(=C/c4cccs4)c(=O)n32)c1C	-0.9	0.0	-1.1	6.3	-5.7	-0.4	.	.	.	.	.
O=C1c2c(O)ccc(O)c2C(=O)c2c(NCCNCCO)ccc(NCCNCCO)c21	3.9	96.4*	49.0*	53.9*!	3.5	109.9*	94.2*	106.1*	23.9*	-84.5	37.9*!
O=S(=O)(Nc1cc2nc3ccccc3nc2n1Cc1ccccc1)c1ccc(Cl)cc1	2.2	15.8	24.0*	15.1	14.9	16.1*	0.8	18.0*	0.9	-3.2	72.6*
CCC(CC)C(=O)N(C)c1c(C)nc2c(OCc3ccc(C#N)cc3)cccn12	-2.5	-1.0	14.7*	-1.5	0.1	-1.5	.	.	-1.8	9.0	-6.8
C=C(C)C(=O)Nc1cccc(C2=NOC3(C2)C[C@@H](C(N)=O)N(C(=O)C2(C)CC2)C3)c1 (some centres undefined)	0.4	91.5*	35.8*	7.5	-3.4	54.6*	94.0*	79.1*	93.4*	-334.1	60.1*
Nc1ccc(C(CC(=O)O)n2cccc2)cc1 (centres undefined)	4.9	100.3*	64.9*	12.2	1.9	42.8*	8.8	1.1	0.2	-1.1	4.1
O=C(OC12CCCN(C1)/C(=C/c1cccc(Cl)c1)C2)c1ccco1 (centres undefined)	1.3	0.1	-0.5	4.8	.	4.1	.	.	.	.	.
C#CCNC(=O)C[C@@H]1C(=O)N(CCc2ccc(Cl)cc2)C2=CCCCC[C@]21C(=O)OC	-4.8	0.6	2.2	4.2	.	1.8	.	.	.	.	.
COc1ccc(Cn2cc(CN3[C@@H](Cc4ccccc4)COc4cc(Br)ccc4S3(=O)=O)nn2)cc1	1.7	-0.5	-5.0	7.2	.	4.4	.	.	.	.	.
COC(=O)[C@]12C[C@H](CC(=O)NCc3cccs3)C(=O)N(Cc3ccc(Cl)cc3Cl)C1=C[C@H](C(C)(C)C)O[C@@H]2C	1.3	1.1	-1.7	5.2	.	3.8	.	.	.	.	.
COCCn1c(C)cc(C(=O)CSc2nnc3ccccn23)c1C	4.0	2.6	15.0*	1.9	-4.0	1.9	.	.	-2.0	10.0	32.9*
NC(=O)c1ccc(NC(=O)COC(=O)CC2CC3CCC2C3)cc1 (centres undefined)	-1.7	-2.0	-3.7	4.5	6.4	-0.5	.	.	.	.	.
O=C(NC(=S)Nc1ccc(Br)cn1)c1cccs1	0.1	36.7*	19.0*	14.3	0.4	14.0*	4.4	-0.3	-2.5	8.9	-1.2
COc1cc(/C=C(\C#N)C(=O)c2ccc(O)c(O)c2)cc(I)c1O	29.2*	58.1*	90.3*	40.2*	16.2	21.9*	2.6	-6.2	21.5*	-108.3	81.7*
